This passage reports growth results from PubChem BioAssay (NCI).

This is part of a sample that, as a whole, favours compounds with a hit. Of some 83,000 tested, about 20% had one in any assay.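 Testing used 96-well plates and a 48-hour single-concentration exposure. Example: -40 means 40% of the starting cells died.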 A number with no mark means an inactive call. Calls of active or inactive are those of the source. How the source made its calls: active means growth percent below 10; inactive means the rest.

The subject of this test is COLO 205 colon. Briefly: NCI-60 one-dose screen, 48 h (100 = growth as untreated, 0 = no growth, -100 = all killed). The following applies: 10 µM.
With `CCCCC(CC)CN=C(N)NC(N)=NCCCCCCN=C(N)NC(N)=NCC(CC)CCCC` (stereo unspecified), the growth was -79.8% (active). Under `CO[C@H]1CC(O[C@@H]2/C(C)=C/C[C@@H]3C[C@@H](C[C@]4(C=C[C@H](C)[C@@H](C5CCCCC5)O4)O3)OC(=O)[C@@H]3C=C(C)[C@@H](O)[C@H]4OC/C(=C\C=C\[C@@H]2C)[C@]43O)O[C@@H](C)C1O[C@H]1C[C@H](OC)[C@@H](O)[C@H](C)O1` (stereo partly specified) stands -64.7% (active). Under `CC1/C=C/C=C/C=C/C=C/C=C/C=C/C=C/C(O[C@@H]2O[C@H](C)[C@H](O)[C@@H](O)[C@@H]2N)CC(O)C(C(=O)O)C(O)CC(=O)CC(O)CC(O)CC(O)CC(=O)CCCC(=O)CC(=O)OC1C(C)CC(C)C(O)CC(=O)c1ccc(N)cc1` (stereo partly specified) stands -83.2% (active); under `S=C1N(c2ccccc2)CN(C2CCCCC2)CN1c1ccccc1`, 112%; under `C#C[C@]1(O)CCC2C3CCc4cc(OC5CCCC5)ccc4C3CC[C@@]21C` (stereo partly specified), 49.3%. Under `CC(=O)[C@@]12O[C@](C)(c3ccccc3)O[C@@H]1CC1C3CCC4=CC(=O)CC[C@]4(C)C3CC[C@@]12C` (stereo partly specified) stands 81.7%. On to `COc1ccc2nc3cc(Cl)ccc3c(Nc3cc(CN4CCCC4)c(O)c(CN4CCCC4)c3)c2n1`, for which the growth was -48.5% (active). Regarding `CCc1cc(Cl)c(OC)c(C(=O)NCC2CCCN2CC)c1O` (stereo unspecified), the growth was 103%. Under `CCOC(=O)c1sc2ncnc(Nc3ccc(NC(=O)Nc4ccc(Cl)cc4)cc3)c2c1C` stands 53%; under `Cc1cc(C(C#N)c2ccc(Cl)cc2)c(Cl)cc1NC(=O)c1cc(I)cc(I)c1O` (stereo unspecified), 53.5%; under `COc1cc2c3c(n([C@@H]4CCOC4)c(=O)c2cc1OC)-c1cc2c(cc1C3=O)OCO2`, 38.8%. Under `C[N+]1(CCCCC[N+]2(C)CCCC2)CCCC1` stands 122%; under `C=C(NC(=O)C(=C)NC(=O)c1csc(C2=NC3c4csc(n4)C4NC(=O)c5csc(n5)C(C(C)(O)C(C)O)NC(=O)C5CSC(=N5)C(=CC)NC(=O)C(C(C)O)NC(=O)c5csc(n5)C3(CC2)NC(=O)C(C)NC(=O)C(=C)NC(=O)C(C)NC(=O)C(C(C)CC)NC2C=Cc3c(C(C)O)cc(nc3C2O)C(=O)OC4C)n1)C(N)=O` (stereo unspecified), -14.3% (active).

As to `Nc1nc(Cl)nc2c1ncn2C1O[C@H](CO)[C@@H](O)[C@@H]1F` (stereo partly specified), the growth is 37.6%. Under `CN1CCN(c2cc3c(cc2F)c(=O)c(C(=O)O)cn3-c2ccc(F)cc2)CC1` stands 107%; under `CCC1NC(=O)c2cc(S(N)(=O)=O)c(Cl)cc2N1` (stereo unspecified), 109%; under `CC(=O)O[C@@]12CO[C@@H]1C[C@H](O)[C@@]1(C)C(=O)[C@H](O)C3=C(C)[C@@H](OC(=O)[C@H](O)[C@@H](NC(=O)OC(C)(C)C)c4ccccc4)C[C@@](O)([C@@H](OC(=O)c4ccccc4)C12)C3(C)C` (stereo partly specified), 0.921% (active). Under `CCCc1nc(C(C)(C)O)c(C(=O)O)n1Cc1ccc(-c2ccccc2-c2nn[nH]n2)cc1` stands 111%.

Regarding `Cc1cc(CC(C)CC(C)(C)C)n(O)c(=O)c1` (stereo unspecified) (tested in a mixture with another compound), the growth was 95.5%.

Consider `Cc1nc2n(c(=O)c1CCN1CCC(c3noc4cc(F)ccc34)CC1)CCC[C@@H]2O`, for which the growth is 96.7%.

Regarding `CCOC(=O)c1sc2ncnc(Nc3ccc4c(cnn4C(=O)Nc4ccccc4)c3)c2c1C`, the growth is 70.1%.
